# Measured values taken from PubChem BioAssay.
# Active and inactive are the calls of the source.
# Legend:
# [1] = small molecules captured by biotinylated probe aFSTL3 – biochemical, small-molecule microarray, fluorescence 635/667, stem cell growth factor project, primary screen (AID 1064); settings: higher = more signal;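 also: measures binding of the biotinylated anti-FSTL3 antibody to printed compounds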
# [2] = binders from COS7 lysate, DM2A8 probe, primary screen, torsin A project, cell lysate, small-molecule microarray, fluorescence 635/667 (AID 1065); settings: higher = more signal, COS7 lysate expressing mutant human TOR1A
# [3] = small molecules captured by biotinylated probe aFGF2 – biochemical, small-molecule microarray, fluorescence 635/667, stem cell growth factor project, primary screen (AID 1067); settings: higher = more signal;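 also: measures binding of biotinylated aFGF2 protein to printed compounds on slides; z-score merges feature fluorescence and signal-to-noise across triplicate slides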
# [4] = small molecules captured by biotinylated probe aFGF10 – biochemical, small-molecule microarray, fluorescence 635/667, stem cell growth factor project, primary screen (AID 1071); settings: higher = more signal;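 also: score merges 667 nm spot intensity and signal to noise from triplicate slides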
# [5] = biological target: Neurogenic locus notch homolog protein 2 (Homo sapiens) (UniProt Q04721); experiment: small molecules binding Notch2 protein – biochemical, small-molecule microarray, 635 nm fluorescence, stem cell growth factors, primary screen (AID 1073); settings: higher = more signal
# [6] = biological target: Pro-neuregulin-1, membrane-bound isoform (Homo sapiens) (UniProt Q02297); experiment: small molecules binding neuregulin-1 protein – biochemical, small-molecule microarray, fluorescence 635/667, psychiatric disease protein project, primary screen (AID 1075); settings: NRG1 binding, 635 nm fluorescence, higher = more signal;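 also: score combines 667 nm spot fluorescence with signal to noise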
# [7] = system: Neuregulin-1 EGF-like domain; experiment: small molecules binding NRG1 EGF domain – biochemical, small-molecule microarray, 635 nm fluorescence, primary screen (AID 1081); settings: higher = more signal;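 also: binding of the protein to compounds printed on small-molecule microarray slides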
# [8] = FRG1 expression reporter modulators in myotubes – cell-based, C2C12 myotubes, firefly/Renilla luciferase, luminescence, FRG1 inhibition for FSHD, primary screen (AID 1084); settings: FRG1 promoter luciferase, higher = more signal, called active from +8 up or from −8 down
# [9] = small molecules captured by biotinylated probe aFST – biochemical, small-molecule microarray, fluorescence 635/667, stem cell growth factor project, primary screen (AID 1086); settings: higher = more signal;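 also: score merges 667 nm fluorescence with signal-to-noise of each printed compound spot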
# [10] = binders of probe aHhip on microarray, primary screen, stem cell growth factor project, biochemical, small-molecule microarray, fluorescence 635/667 (AID 1087); settings: higher = more signal;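 also: score merges spot fluorescence at 667nm with spot signal to noise ratio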
# [11] = system: PRMT1 (protein arginine N-methyltransferase 1); experiment: small molecules binding arginine methyltransferase PRMT1 – biochemical, small-molecule microarray, 635 nm fluorescence, primary screen (AID 1088); settings: higher = more signal;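 also: binding of Prmt1 protein to compounds spotted on small-molecule microarray slides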
# [12] = growth effects on S. cerevisiae YJM789 – YJM789 clinical isolate, OD600, 24 h, basal, primary screen (AID 1089); settings: higher = more signal, called active from +8 up or from −8 down;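 also: growth of clinical yeast isolate S. cerevisiae YJM 789 seeded 1000 cells per well; test concentration not given here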
# [13] = S. pombe growth modifiers, basal conditions – strain 972, OD600, 24 h, no modulator, primary screen (AID 1090);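 also: basal condition with compound alone and no growth modifier present; test concentration not given here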; settings: S. pombe 972 growth, higher = more signal, called active from +8 up or from −8 down
# [14] = budding yeast growth modifiers under rapamycin – strain BY4716, OD600, 96 h, primary screen (AID 1091); also: test concentration not given here; settings: S. cerevisiae BY4716 + rapamycin, higher = more signal, called active from +8 up or from −8 down
# [15] = biological target: Torsin-1A-interacting protein 2 (Homo sapiens) (UniProt Q8NFQ8); experiment: small molecules binding lysate-expressed LULL1 – cell lysate, human LULL1 lysate, 635/667 nm fluorescence, primary screen (AID 1092); settings: small-molecule microarray, hLULL1 lysate binding, 635 nm fluorescence; higher = more signal;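 also: probe is lysate of COS7 cells overexpressing human LULL1; score merges per-feature 667 nm fluorescence with signal-to-noise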
# [16] = optical density change of DRC41 E. coli – strain DRC41, OD650, 24 h, E. coli filamentation project, primary screen (AID 1093);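 also: MC1000 strain lacking acrAB efflux and sulA so SOS filamentation is blocked; test concentration not given here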; settings: E. coli DRC41 growth, higher = more signal, called active from +8 up or from −8 down
# [17] = probe aLefty2 binding to arrayed compounds – biochemical, biotinylated probe, 635/667 nm fluorescence, primary screen (AID 1094); settings: small-molecule microarray, higher = more signal;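 also: score merges spot fluorescence near 667 nm with spot signal-to-noise ratio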
# [18] = system: Noggin (protein binding on small-molecule microarray); experiment: small molecules binding Noggin protein – biochemical, 635/667 nm fluorescence, primary screen (AID 1095); settings: 635 nm fluorescence, higher = more signal;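 also: score merges 667 nm feature fluorescence with signal to noise over triplicate slides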
# [19] = biological target: Neurogenic locus notch homolog protein 3 (Homo sapiens) (UniProt Q9UM47); experiment: small molecules binding NOTCH3 protein – biochemical, 635/667 nm fluorescence, primary screen (AID 1096); settings: small-molecule microarray, 635 nm fluorescence, higher = more signal
# [20] = probe aEGFR binding to arrayed compounds – biochemical, biotinylated probe, 635/667 nm fluorescence, primary screen (AID 1097); settings: small-molecule microarray, higher = more signal;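 also: probe is a biotinylated anti-EGFR antibody binding compounds printed on slides; score combines fluorescence near 667 nm and signal to noise of each spot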
# Sequence of Neurogenic locus notch homolog protein 3 (Homo sapiens) (Q9UM47 whole entry, looked up): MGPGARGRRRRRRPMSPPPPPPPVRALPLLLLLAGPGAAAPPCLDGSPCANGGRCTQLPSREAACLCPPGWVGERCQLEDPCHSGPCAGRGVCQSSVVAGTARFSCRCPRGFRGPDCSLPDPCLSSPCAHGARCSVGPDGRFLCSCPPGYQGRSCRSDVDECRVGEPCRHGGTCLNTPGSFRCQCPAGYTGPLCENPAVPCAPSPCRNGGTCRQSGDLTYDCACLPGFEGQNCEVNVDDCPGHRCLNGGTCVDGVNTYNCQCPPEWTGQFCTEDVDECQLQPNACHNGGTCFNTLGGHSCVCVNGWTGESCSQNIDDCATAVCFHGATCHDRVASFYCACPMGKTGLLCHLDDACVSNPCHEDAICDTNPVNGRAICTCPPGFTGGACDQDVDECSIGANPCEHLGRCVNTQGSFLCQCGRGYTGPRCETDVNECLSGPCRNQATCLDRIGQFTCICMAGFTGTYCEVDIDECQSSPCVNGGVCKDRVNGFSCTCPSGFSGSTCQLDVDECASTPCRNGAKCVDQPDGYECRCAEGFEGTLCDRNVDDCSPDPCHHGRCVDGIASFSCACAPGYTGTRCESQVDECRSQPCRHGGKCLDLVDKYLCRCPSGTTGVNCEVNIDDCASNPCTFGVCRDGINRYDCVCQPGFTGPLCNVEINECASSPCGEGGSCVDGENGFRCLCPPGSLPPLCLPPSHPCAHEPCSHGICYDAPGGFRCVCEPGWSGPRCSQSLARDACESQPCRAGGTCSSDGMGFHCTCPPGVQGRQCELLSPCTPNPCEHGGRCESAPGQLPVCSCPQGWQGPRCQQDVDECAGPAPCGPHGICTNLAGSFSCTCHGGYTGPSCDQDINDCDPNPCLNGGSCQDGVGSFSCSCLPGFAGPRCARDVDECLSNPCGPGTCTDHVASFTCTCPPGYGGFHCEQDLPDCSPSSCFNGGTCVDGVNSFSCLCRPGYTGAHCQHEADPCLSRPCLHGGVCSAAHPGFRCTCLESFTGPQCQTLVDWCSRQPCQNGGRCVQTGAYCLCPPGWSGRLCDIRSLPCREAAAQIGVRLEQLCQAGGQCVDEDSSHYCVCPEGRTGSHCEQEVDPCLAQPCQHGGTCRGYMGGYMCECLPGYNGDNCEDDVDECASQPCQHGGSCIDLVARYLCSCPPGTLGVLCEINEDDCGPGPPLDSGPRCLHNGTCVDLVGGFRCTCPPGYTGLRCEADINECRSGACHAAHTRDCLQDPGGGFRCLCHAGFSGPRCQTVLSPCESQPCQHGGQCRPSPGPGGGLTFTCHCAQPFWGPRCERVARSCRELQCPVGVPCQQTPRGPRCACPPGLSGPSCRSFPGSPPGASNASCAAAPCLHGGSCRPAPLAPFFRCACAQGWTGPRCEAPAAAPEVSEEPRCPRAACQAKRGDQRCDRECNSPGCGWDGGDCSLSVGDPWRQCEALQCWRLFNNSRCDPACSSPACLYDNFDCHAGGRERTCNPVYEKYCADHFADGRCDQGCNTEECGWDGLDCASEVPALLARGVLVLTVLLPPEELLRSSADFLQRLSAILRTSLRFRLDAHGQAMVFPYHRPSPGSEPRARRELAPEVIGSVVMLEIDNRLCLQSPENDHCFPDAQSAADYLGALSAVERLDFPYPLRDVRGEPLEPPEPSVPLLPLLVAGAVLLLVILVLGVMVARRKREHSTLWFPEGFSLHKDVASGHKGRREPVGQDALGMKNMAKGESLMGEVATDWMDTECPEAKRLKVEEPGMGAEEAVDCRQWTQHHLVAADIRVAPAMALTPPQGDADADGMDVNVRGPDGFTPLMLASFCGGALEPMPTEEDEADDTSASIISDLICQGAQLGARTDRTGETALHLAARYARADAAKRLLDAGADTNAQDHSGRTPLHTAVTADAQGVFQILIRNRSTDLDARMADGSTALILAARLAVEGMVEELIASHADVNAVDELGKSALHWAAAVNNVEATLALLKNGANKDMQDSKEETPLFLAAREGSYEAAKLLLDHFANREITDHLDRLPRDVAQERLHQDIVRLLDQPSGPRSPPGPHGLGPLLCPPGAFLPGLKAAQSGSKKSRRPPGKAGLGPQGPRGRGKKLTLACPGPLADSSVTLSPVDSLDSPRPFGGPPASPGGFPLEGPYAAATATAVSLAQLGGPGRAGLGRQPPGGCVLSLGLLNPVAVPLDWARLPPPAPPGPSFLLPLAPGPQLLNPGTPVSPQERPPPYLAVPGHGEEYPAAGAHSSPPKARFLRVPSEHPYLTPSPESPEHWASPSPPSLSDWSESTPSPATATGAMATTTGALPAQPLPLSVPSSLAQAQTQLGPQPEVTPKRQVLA
# Sequence of Neurogenic locus notch homolog protein 2 (Homo sapiens) (Q04721 whole entry, looked up, canonical isoform): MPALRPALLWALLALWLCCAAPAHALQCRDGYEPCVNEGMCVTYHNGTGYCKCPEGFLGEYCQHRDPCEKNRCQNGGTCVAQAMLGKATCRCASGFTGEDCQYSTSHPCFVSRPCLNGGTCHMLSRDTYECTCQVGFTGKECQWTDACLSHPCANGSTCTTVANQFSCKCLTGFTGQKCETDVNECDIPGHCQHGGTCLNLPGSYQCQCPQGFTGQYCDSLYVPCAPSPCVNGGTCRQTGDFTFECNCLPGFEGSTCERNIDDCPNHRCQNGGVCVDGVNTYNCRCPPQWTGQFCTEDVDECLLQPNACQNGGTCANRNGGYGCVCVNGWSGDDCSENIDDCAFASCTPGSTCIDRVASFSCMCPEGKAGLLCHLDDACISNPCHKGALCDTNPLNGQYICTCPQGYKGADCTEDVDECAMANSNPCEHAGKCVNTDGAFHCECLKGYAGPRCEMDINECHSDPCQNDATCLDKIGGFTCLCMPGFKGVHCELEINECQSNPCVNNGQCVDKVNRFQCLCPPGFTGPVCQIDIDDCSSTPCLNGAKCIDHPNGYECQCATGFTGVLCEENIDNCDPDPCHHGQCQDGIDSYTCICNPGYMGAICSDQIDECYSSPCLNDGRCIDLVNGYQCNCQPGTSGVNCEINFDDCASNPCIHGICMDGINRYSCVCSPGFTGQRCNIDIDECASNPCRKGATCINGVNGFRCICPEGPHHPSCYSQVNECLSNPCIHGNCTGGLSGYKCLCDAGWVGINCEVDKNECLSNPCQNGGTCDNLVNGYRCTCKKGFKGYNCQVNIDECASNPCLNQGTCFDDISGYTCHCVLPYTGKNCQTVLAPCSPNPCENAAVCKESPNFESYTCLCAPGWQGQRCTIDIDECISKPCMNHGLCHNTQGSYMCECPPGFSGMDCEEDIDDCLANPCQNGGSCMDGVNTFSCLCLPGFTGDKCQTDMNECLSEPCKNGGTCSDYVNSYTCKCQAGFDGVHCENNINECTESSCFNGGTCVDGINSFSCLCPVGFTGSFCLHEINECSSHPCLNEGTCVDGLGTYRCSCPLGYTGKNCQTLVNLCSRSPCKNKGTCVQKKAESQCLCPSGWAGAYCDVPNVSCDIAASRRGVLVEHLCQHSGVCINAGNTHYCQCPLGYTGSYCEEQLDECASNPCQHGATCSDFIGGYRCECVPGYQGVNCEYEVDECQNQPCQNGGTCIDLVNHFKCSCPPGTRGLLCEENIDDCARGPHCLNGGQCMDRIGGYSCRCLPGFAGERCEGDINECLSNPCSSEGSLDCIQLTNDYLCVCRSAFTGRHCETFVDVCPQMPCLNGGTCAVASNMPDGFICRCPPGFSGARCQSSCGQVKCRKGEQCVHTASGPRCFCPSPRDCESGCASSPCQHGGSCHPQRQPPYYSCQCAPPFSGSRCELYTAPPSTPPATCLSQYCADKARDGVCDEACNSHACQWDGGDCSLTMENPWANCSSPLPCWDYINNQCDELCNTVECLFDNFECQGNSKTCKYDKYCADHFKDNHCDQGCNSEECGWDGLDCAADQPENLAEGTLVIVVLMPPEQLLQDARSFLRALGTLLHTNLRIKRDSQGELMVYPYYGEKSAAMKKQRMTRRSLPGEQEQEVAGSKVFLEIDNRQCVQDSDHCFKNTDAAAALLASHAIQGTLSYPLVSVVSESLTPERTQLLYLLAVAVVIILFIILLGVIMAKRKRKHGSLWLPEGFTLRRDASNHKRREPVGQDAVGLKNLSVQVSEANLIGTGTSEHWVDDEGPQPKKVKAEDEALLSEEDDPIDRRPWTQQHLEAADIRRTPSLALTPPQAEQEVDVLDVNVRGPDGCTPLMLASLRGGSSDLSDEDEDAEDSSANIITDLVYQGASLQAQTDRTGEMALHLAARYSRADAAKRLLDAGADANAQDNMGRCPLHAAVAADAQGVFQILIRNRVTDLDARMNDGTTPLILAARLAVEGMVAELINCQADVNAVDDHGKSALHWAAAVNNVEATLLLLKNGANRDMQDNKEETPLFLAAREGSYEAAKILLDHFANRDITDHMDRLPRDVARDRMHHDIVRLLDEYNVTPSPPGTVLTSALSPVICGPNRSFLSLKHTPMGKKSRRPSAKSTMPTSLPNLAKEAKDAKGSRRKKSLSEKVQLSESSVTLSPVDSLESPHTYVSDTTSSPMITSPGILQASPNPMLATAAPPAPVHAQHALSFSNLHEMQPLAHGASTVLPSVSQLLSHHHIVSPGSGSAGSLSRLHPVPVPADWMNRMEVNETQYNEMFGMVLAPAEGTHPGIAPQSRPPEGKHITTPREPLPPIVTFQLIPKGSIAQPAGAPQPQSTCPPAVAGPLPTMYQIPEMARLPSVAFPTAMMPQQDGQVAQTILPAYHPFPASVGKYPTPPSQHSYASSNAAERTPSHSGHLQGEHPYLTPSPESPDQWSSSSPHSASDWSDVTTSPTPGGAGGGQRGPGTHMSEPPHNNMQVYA
Compound,composite z-score [1],composite z-score [2],composite z-score [3],composite z-score [4],composite z-score [5],composite z-score [6],composite z-score [7],z-score [8],composite z-score [9],composite z-score [10],composite z-score [11],z-score [12],z-score [13],z-score [14],composite z-score [15],z-score [16],composite z-score [17],composite z-score [18],composite z-score [19],composite z-score [20]
C=CCOC(=O)[C@H]1[C@@H]2C(=O)O[C@@H](c3ccccc3)[C@@H](c3ccccc3)N2[C@@H](c2ccc(OCCOC(=O)[C@H]3C[C@H]4C(=O)N[C@@H](Cc5ccccc5)C(=O)N4[C@H]3c3cccc(OCCO)c3)cc2)[C@]12C(=O)Nc1ccc(I)cc12,-0.36,0.876,0.0422,0.66,0.118,1.35,1.21,0.633 (inactive),0.0086,0.122,1.54,0.731 (inactive),1 (inactive),4 (inactive),2.36,-0.0451 (inactive),-0.185,1.91,1.09,-0.067
C=C(/C(=C/C[C@@H](OC(=O)c1ccncc1)c1ccc(OCCO)cc1)c1cc(C(=O)OC)ccc1OC)C(C)C,-0.445,1.24,-0.139,0.93,0.833,0.679,1.13,0.317 (inactive),0.0136,-0.399,1.48,0.412 (inactive),0.252 (inactive),0.339 (inactive),1.32,0.681 (inactive),-0.317,0.89,1.1,-0.0509
COCCOC(=O)N1C(=O)[C@@]2(c3ccccc31)[C@H](c1ccc(OCCO)cc1)N1[C@H](c3ccccc3)[C@H](c3ccccc3)OC(=O)[C@H]1[C@@H]2C(=O)Nc1nc2ccccc2s1,-0.436,-0.504,-0.0848,0.26,0.829,1.07,1.25,-0.567 (inactive),0.439,0.154,1.45,0.405 (inactive),0.371 (inactive),2.33 (inactive),3.13,1.16 (inactive),0.0305,0.396,1.13,-0.0039
COC(=O)C(CC#Cc1ccc2c(c1)[C@]1(C(=O)N2)[C@H](C(=O)O)[C@H]2C(=O)O[C@H](c3ccccc3)[C@H](c3ccccc3)N2[C@@H]1c1ccccc1OCCO)C(=O)OC,0.232,0.63,0.0762,1.12,0.866,1.27,1.21,0.483 (inactive),0.451,0.275,1.54,1.93 (inactive),0.324 (inactive),-1.17 (inactive),3.04,-0.972 (inactive),0.396,1.27,1.15,0.103
CN(C)CCCNC(=O)[C@@H]1c2ccccc2C(=O)N(Cc2ccc(OC(F)(F)F)cc2)[C@H]1c1ccc(CO)cc1,-0.212,-0.103,-0.113,-0.133,-0.0854,1.22,1.15,-1.22 (inactive),0.18,0.287,1.54,-1.02 (inactive),-1.06 (inactive),-1.41 (inactive),2.22,-0.883 (inactive),-0.0654,0.912,0.951,-0.171
CCOC(=O)[C@H]1C/C=C/C[C@H](C(=O)OCC)C(=O)O[C@H]2[C@@H](OC)O[C@H](CO)[C@@H](OC(=O)Nc3ccc(OC)cc3)[C@@H]2OC1=O,-0.0119,0.753,0.0386,0.803,1.16,0.309,0.94,2.18 (inactive),0.363,0.675,1.49,1.04 (inactive),-0.0368 (inactive),3.56 (inactive),2.03,1.3 (inactive),0.217,0.713,1.09,-0.0737
C=C[C@@H](COC(C)=O)NS(=O)(=O)c1ccc(Br)cc1,-0.35,0.242,-0.0296,0.135,0.414,0.0227,0.564,1.39 (inactive),0.111,-0.0672,0.317,-0.952 (inactive),-15.7 (active),-1.36 (inactive),0.399,-0.819 (inactive),-0.176,0.516,0.269,-0.157
CC(C)N1CC=CC23O[C@@H]4C=CCOC(=O)[C@@H]4[C@H]2C(=O)N(C(C)CO)[C@@H]3C1=O (stereo not given in full),0.377,-1.2,-0.071,-0.536,-1.11,2.17,0.9,0.106 (inactive),-0.508,-0.593,-1,-0.741 (inactive),-0.06 (inactive),-0.0277 (inactive),-0.163,-0.0334 (inactive),0.119,-1.03,-0.66,-0.199
[N-]=[N+]=NCc1ccccc1C[C@]1(C(=O)NCC(O)CO)N=C(c2ccc(OCCCO)cc2)O[C@H]1c1ccccc1CN=[N+]=[N-] (stereo not given in full),0.0591,0.696,0.139,1.14,0.566,1.34,1.16,-0.799 (inactive),0.723,-0.0618,1.56,-0.331 (inactive),0.735 (inactive),1.48 (inactive),3.6,-0.172 (inactive),0.054,-0.0965,0.624,0.306
CCOC(=O)C[C@H]1[C@H](OC(=O)c2ccc(-c3ccccc3)cc2)[C@@H](NC(=O)c2ccc3ccccc3n2)c2cc(OCCCO)ccc2N1C(=O)c1ccccc1,-0.497,0.482,-0.0996,0.618,1.01,0.464,0.857,-0.561 (inactive),0.579,0.113,1.52,0.617 (inactive),0.33 (inactive),0.976 (inactive),2.11,-0.81 (inactive),-0.171,0.671,1.05,0.0026
